Results on 36 compounds are retold here after PubChem BioAssay AID1671190 (National Center for Advancing Translational Sciences (NCATS), 2021).

Molecules are shown by their SMILES. Hit rate of the full screen: of about 580,000 compounds, about 6,100 (1.1%) were called active. Another 15% or so got no clear call; they are omitted. Calls follow the shape of the dose curve; as a rule, active = well fitted inhibition curve with a large enough effect; inconclusive = small, poorly fitted or top-dose-only effect, or another doubt; inactive = no such curve, though single readings can be large or run the other way. Shown is part of a subset that was picked to be rich in actives. A call without a number means that no potency is given here.
Potency is read from the fitted curve at half-maximal effect.

Polyunsaturated fatty acid lipoxygenase ALOX12 (Homo sapiens), sequence (P18054 whole entry, looked up): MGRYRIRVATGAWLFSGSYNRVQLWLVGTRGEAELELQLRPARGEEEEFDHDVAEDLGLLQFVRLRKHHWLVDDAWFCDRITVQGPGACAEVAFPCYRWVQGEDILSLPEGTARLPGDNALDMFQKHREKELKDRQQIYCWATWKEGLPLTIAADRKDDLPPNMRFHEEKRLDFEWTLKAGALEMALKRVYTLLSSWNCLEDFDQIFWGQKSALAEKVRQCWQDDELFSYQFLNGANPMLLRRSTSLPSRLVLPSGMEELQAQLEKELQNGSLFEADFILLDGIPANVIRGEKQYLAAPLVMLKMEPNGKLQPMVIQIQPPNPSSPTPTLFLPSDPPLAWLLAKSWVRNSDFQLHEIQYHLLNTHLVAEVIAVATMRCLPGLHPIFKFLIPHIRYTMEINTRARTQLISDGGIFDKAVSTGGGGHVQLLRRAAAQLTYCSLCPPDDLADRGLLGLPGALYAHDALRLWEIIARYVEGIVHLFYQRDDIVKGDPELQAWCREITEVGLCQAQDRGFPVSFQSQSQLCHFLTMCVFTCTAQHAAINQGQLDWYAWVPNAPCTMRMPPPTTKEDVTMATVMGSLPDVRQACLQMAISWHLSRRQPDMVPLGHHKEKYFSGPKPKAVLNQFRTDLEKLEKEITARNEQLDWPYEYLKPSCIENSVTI

This experiment has as its target Polyunsaturated fatty acid lipoxygenase ALOX12 (Homo sapiens) (UniProt P18054). Briefly: Primary qHTS assay for inhibitors of human arachidonate 12S-lipoxygenase (ALOX12): Round 2. As to conditions: purified 12hLO, xylenol orange hydroperoxide absorbance; series mostly up to 108 µM. In outline: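 Purified human 12hLO at 150 nM in 25 mM Hepes, 0.01% Triton X-100, pH 7.0, preincubated 15 min at room temperature with compound. Reaction started with 40 uM arachidonic acid, 30 min at room temperature. Hydroperoxide measured by Fe-xylenol orange, 573/405 nm absorbance ratio.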
(In qHTS, concentration-response curves come from the screen itself.)
For `COC(=O)c1ccc(/C=C2\Oc3cc(OS(C)(=O)=O)cc(C)c3C2=O)cc1`, the Potency entry was “inactive”. Turning to `Cc1cccc(NC(=O)CN2CC3CC(C2)[C@H]2CCCC(=O)N2C3)c1` (stereo partly specified), the Potency entry is “inactive”.

For the compound `COc1ccc(N2C(=O)CC(Nc3ccc(F)cc3)C2=O)c([N+](=O)[O-])c1` (stereo unspecified), the Potency entry was “inactive”. For `O=C(Nc1ccc2nc(SCC(=O)N3CCCc4ccccc43)sc2c1)c1ccc(F)cc1`, the Potency result was “inactive”. As to `O=C(c1ccco1)N1CCC2(CC1)CC(N(Cc1ccccc1)C1CC1)CCO2` (stereo unspecified), the Potency result was “inactive”. Consider `CC(C)(C)c1ccc(C(=O)NNC(=O)C2CC2)cc1`, for which the Potency result is “inactive”.

On to `O=C(O)/C=C/c1ccc(Cl)cc1Cl`, for which the Potency result is “inactive”. With `CC(C)c1ccc(NC(=O)c2ccc3c(Cl)c4c(nc3c2)CCCC4)cc1`, the Potency entry was “inactive”.

Consider `c1ccc(CNc2ncncc2-c2cccnc2)cc1`, for which the Potency is 39.8 µM (active).

`O=C(Nc1ccc2c(c1)CCC2)c1cc2c(s1)CN(C1CC1)C2`: the Potency entry is “inactive”. In the case of `CCOC(=O)CN1C(=O)C(O)(CC(=O)c2cccnc2)c2ccccc21` (stereo unspecified), the Potency result was “inactive”. In the case of `O=C(NC1CCS(=O)(=O)C1)c1cc2sccc2n1Cc1ccccc1` (stereo unspecified), the Potency entry was “inactive”.

Take `CCC(CC)C(=O)Nc1sc(Nc2ccc(C)cc2)nc1C(N)=O`: the Potency entry was “inactive”. For the compound `CCc1ccc(Nc2ncc3c(n2)CC(c2ccco2)CC3=O)cc1` (stereo unspecified), the Potency result is “inactive”.

As to `CCCCc1nc2sc(C(=O)OCC)c(N)c2c2c1COC(C)(C)C2`, the Potency result is “inactive”. Consider `O=C(COc1ccc(F)cc1Cl)Nc1ncn[nH]1`, for which the Potency result was “inactive”. As to `COc1ccc(/C=N/OCc2ccccc2C#N)c(OC)c1`, the Potency entry is “inactive”. As for `CC(=O)Nc1ccc(S(=O)(=O)N2CCN(c3ccccc3)CC2)cc1`, the Potency entry is “inactive”. On to `CC(C)C(=O)N/N=C/c1ccc(Cl)cc1`, for which the Potency entry is “inactive”. `O=C1CSc2ccc(C(=O)Nc3cccc(COC(=O)c4ccc5c(c4)NC(=O)CS5)c3)cc2N1`: the Potency entry was “inactive”.

Turning to `S=C(NN=Cc1ccccn1)Nc1ccccn1`, the Potency was 39.8 µM (active). With `CC(C)c1ccc(C2/C(=C(\O)c3ccc4c(c3)OCCO4)C(=O)C(=O)N2c2nccs2)cc1` (stereo unspecified), the Potency was 0.794 µM (active).

In the case of `CC(C)Oc1ccc(C(O)(CC[N+](C)(C)C)C2CCCCC2)cc1` (stereo unspecified), the Potency was 11.2 µM (active). In the case of `C#C[C@]1(O)CC[C@H]2[C@@H]3CCC4=CC(=O)CC[C@@H]4[C@H]3CC[C@@]21CC` it was “inactive”; in that of `Cc1ccnc(-c2cccc([N+](=O)[O-])c2)[n+]1[O-]`, “inactive”. Take `COc1cccc(C(=O)N2CCc3nc(C4CC4)nc(-c4ccc(Cl)cc4)c3C2)c1`: the Potency is 10 µM (active).

For `C/C(=N\NC(N)=S)c1cc(C(C)(C)C)cc2c1CCC2(C)C`, the Potency was 31.6 µM (active).

As to `Cc1nn2c(c1-c1ccccc1-c1ccccc1)N(C(=O)CN1CCOCC1)CCC2`, the Potency entry was “inactive”. For the compound `Cc1cccc(OCC(O)CNC23CC4CC(CC(C4)C2)C3)c1` (stereo unspecified), the Potency entry is “inactive”. As for `CCc1nc2nc3c(cn2n1)C(=O)CC(c1ccc(Cl)cc1)C3` (stereo unspecified), the entry is “inactive”; as for `Cc1ccc(C)c(N2CCN(c3ccc4cc(S(=O)(=O)N5CCC(C)CC5)ccc4n3)CC2)c1`, 50.1 µM (active). As for `Clc1ccc2oc([C@H]3CCN(Cc4ccccc4)C3)nc2c1`, the entry is “inactive”. With `COC(=O)COc1ccc2c(=O)c(Oc3ccccc3Br)coc2c1`, the Potency entry is “inactive”. As for `COc1ccc(-c2cc(N3CCN(C(=O)c4cc(OC)cc(OC)c4)CC3)n[nH]2)cc1`, the Potency entry was “inactive”. On to `COc1ccc(-c2c(C)c3ccc(OCC(=O)OC(C)(C)C)cc3oc2=O)cc1OC`, for which the Potency result is “inactive”. `COc1ccccc1C(=O)N1CCCN(CCc2ccccc2)c2ccccc21`: the Potency result was “inactive”.
